# About 3,100 (0.86%) of roughly 360,000 compounds were called active. The list comes from a sample in which actives are over-represented; it also holds similar structures and randomly drawn compounds. Values without a mark were called inactive.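 Rule for the calls: active = at least 50% inhibition at 5 µM, scaled per plate between neutral and stimulator controls; inactive = the rest.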
# Experiment: NF-kB reporter blockers in CF airway cells – cell-based, GFP fluorescence, uHTS, primary screen (AID 588850);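 note: PAF is a Pseudomonas aeruginosa culture filtrate used as stimulus; plate controls were PAF-stimulated DMSO wells for no effect and unstimulated DMSO wells for full effect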
# Details: KKLEB NF-kB-GFP reporter, PAF-induced, GFP fluorescence overnight; at 5 µM; hits give high values
row,Compound,inhibition
1,COc1ccc(NC(=O)CSCc2ccc([N+](=O)[O-])cc2)cc1OC,2.8%
2,CN(C)c1ccnc2sc3c(=O)n(Cc4ccccc4)cnc3c12,80.2% (active)
3,O=C(NC(Nc1nc2ccc([N+](=O)[O-])cc2s1)(C(F)(F)F)C(F)(F)F)c1ccccc1,74.8% (active)
4,CCOC(=O)C1(CCOC)CCN(Cc2cc3ccccc3s2)CC1,11.7%
5,C[C@@H]1Cn2cnc(C(=O)Nc3ccc(CNC(=O)OC(C)(C)C)cc3)c2C(=O)N1,-14.7%
6,CCOc1ccc(CCN2C(=S)N([C@@H](CC(C)C)CN3CCC[C@@H]3CN3C(=S)NC[C@@H]3Cc3ccc(O)cc3)C[C@@H]2Cc2ccc(O)cc2)cc1,40.9%
7,Cc1cc(=O)c2ccc(NC(=O)c3ccccc3)cc2[nH]1,3.1%
8,COCCN(C(=O)CCC(=O)Nc1nccs1)C(C(=O)NCCC(C)C)c1ccc(F)cc1 (centres undefined),-16.8%
9,CC(NC(=O)c1cc2cc(Cl)ccc2oc1=N)c1ccccc1 (centres undefined),23.8%
10,CCOC(=O)C1(C)CCCN(C(=O)c2ccc(N(C)C)cc2)C1 (centres undefined),-1.1%
11,COc1ccc(-c2ccc(CN3C(C(C)C)C(=O)N(Cc4cn(CC5CCCCC5)nn4)CCS3(=O)=O)cc2)cn1 (centres undefined),-2.4%
12,O=C1CCC(Cc2ccccc2)N1 (centres undefined),11.2%
13,Cc1cc(Br)cn2c(Cc3cccc(F)c3)c(-c3cccc(Br)c3)nc12,47.6%
14,C#CCN(C[C@@H]1[C@@H](OC(=O)NC2CC2)[C@@H](OC(=O)NC2CC2)Cn2c(=O)ccc(=O)n21)S(=O)(=O)c1ccc(C)cc1,53.2% (active)
15,CNCC(O)c1ccc(O)c(O)c1 (centres undefined),12.4%
16,O=C(O)C1CCCN1C1=NS(=O)(=O)c2ccccc21 (centres undefined),9.4%
17,CC(C(=O)N1CCOCC1)N1c2cccc3cccc(c23)S1(=O)=O (centres undefined),4.3%
18,O=C(OC12CC3CC(CC(C3)C1)C2)c1ccc(NCc2cc(O)ccc2O)cc1,60.3% (active)
19,Cc1nn(-c2ccccc2)c(C)c1/C=N/NC(=O)CSc1nc2ccccc2c(=O)n1-c1ccccc1,23.3%
20,CC(=O)c1cccc(-c2cnc3c(NC=O)cc(-c4cccc(C(=O)N(C)C)c4)cn23)c1,0.7%
21,O=C(O)c1ccccc1NC(=O)c1ccccc1-c1ccccc1C(=O)O,11.9%
22,COc1ccc(CCNc2ncnc3nc[nH]c23)cc1OC,14.3%

row,Compound,inhibition
1,C/C(=N\NS(=O)(=O)c1ccc(Cl)cc1)c1ccc(NC(=O)c2ccco2)cc1,-14%
2,Cc1ccc(NC(=O)Nc2cc(-c3ccccc3)nn2C)cc1Cl,-3.9%
3,COc1cccc(C(NC(C)=O)c2nc(-c3ccccc3OC)cs2)c1 (centres undefined),-4%
4,O=C(Nc1ncc([N+](=O)[O-])s1)C1COc2ccccc2O1 (centres undefined),60.8% (active)
5,NC1=CC(=O)C(=O)c2cccnc21,92.2% (active)
6,CCN1CCC2(CCN(Cc3cn[nH]c3-c3ccc(OC)c(F)c3)C2)C1 (centres undefined),11%
7,OCCNCCOc1ccc(Cl)c(Cl)c1,-8.5%
8,O=C(CNC(=O)OCc1ccccc1)Oc1cc2oc(=O)cc(-c3ccccc3)c2cc1Cl,72.8% (active)
9,Cc1cc(OC(=O)c2ccccc2Cl)ccc1N1C(=O)CCC1=O,-7.9%
10,O=C(CSc1nnc(-c2ccoc2)o1)N1CCOCC1,-7.3%
11,COc1ccc(NC(=O)C2Cc3c(-c4ccc5c(c4)OCO5)ccnc3O2)cn1 (centres undefined),15.9%
12,Cc1ccc2occ(/C=N/NC(=O)c3ccccc3C)c(=O)c2c1,71% (active)
13,COc1cccc(NC(=S)N(Cc2ccc(C)cc2)Cc2ccccn2)c1,-2.3%
14,COc1ccccc1CN(C)c1nnnn1-c1ccccc1,-3.9%
15,Cc1ccc2nc(-c3ccco3)c(Cc3cccc(Cl)c3)n2c1,2.7%
16,CC(C)(C)C(=O)CCN1C(=O)C2(OCCO2)c2ccccc21,-2.6%
17,CC(C)(C)C1CCC(C(=O)NCC(c2cccs2)N2CCOCC2)CC1 (centres undefined),21.5%
18,CCc1nc2c(OCCc3cccc(OC)c3)cccn2c1N(C)C(=O)c1ccc(C)cc1,5.8%
19,CN1CCc2c(sc3c2c(NCc2ccco2)nc2nnnn23)C1,-14.3%
20,Cc1nc(C(F)(F)F)ccc1C(=O)N1CCC1(C)C(=O)NS(=O)(=O)c1ccc(F)cc1F (centres undefined),0.2%
21,CCN1C(=O)c2cccc3c(S(=O)(=O)Nc4ccccc4O)ccc1c23,-71.5%
22,CCCCOc1ccc(C(=O)NCC(=O)OCC(=O)c2c(N)n(C)c(=O)n(C)c2=O)cc1,14.9%

# — PubChem BioAssay AID588850 (Sanford-Burnham Center for Chemical Genomics, 2011)
